The whole screen tested about 5,500 compounds, of which about 2,000 (36%) were called active. About 18% were inconclusive and are not listed. Cut-off read from the data, not from the text of the source: active = normalized growth mostly below about 0.91 (no sharp cut-off); inconclusive = no clear call, values can overlap the other calls; inactive = mostly above about 0.92. The list shows a part of the results.
Assay: chemical genetic growth profiling, strain panel (AID 1159580);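 note: tested at 20 µM; growth read once vehicle control cultures reached saturation at 30 °C; 1 = growth at the plate median or of vehicle wells; lower values mean less growth of the strain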
Settings: growth OD

Measured: normalized growth

CCCCC(=O)N(Cc1ccc(-c2ccccc2-c2nn[nH]n2)cc1)[C@H](C(=O)O)C(C)C
inactive: S. cerevisiae deletion strains, locus YJR066W, strain TOR1, hits give low values 0.959 | S. cerevisiae deletion strains, locus YJR075W, strain HOC1, hits give low values 1 | S. cerevisiae deletion strains, locus YKL009W, strain mrt4, hits give low values 0.968 | S. cerevisiae deletion strains, locus YKL068W, hits give low values 0.964 | S. cerevisiae deletion strains, locus YKL085W, strain MDH1 (second series), hits give low values 0.959 | S. cerevisiae deletion strains, locus YKL085W, strain MDH1, hits give low values 0.959 | S. cerevisiae deletion strains, locus YKL160W, strain elf1, hits give low values 1.01 | S. cerevisiae deletion strains, locus YKL190W, strain CNB1, hits give low values 0.986 | S. cerevisiae deletion strains, locus YKR001C, strain vps1, hits give low values 0.987 | S. cerevisiae deletion strains, locus YKR026C, strain gcn3, hits give low values 0.985 | S. cerevisiae deletion strains, locus YKR091W, strain srl3, hits give low values 0.981 | S. cerevisiae deletion strains, locus YLL001W, strain dnm1, hits give low values 0.993 | S. cerevisiae deletion strains, locus YLL026W, hits give low values 0.998 | S. cerevisiae deletion strains, locus YLL041C, strain sdh2, hits give low values 1 | S. cerevisiae deletion strains, locus YLR027C, strain aat2, hits give low values 0.999 | S. cerevisiae deletion strains, locus YLR039C, strain RIC1, hits give low values 0.963 | S. cerevisiae deletion strains, locus YLR058C, strain SHM2, hits give low values 1 | S. cerevisiae deletion strains, locus YLR102C, strain apc9, hits give low values 0.975 | S. cerevisiae deletion strains, locus YLR113W, strain HOG1, hits give low values 0.987 | S. cerevisiae deletion strains, locus YLR221C, strain rsa3, hits give low values 0.977 | S. cerevisiae deletion strains, locus YLR258W, strain gsy2, hits give low values 0.989 | S. cerevisiae deletion strains, locus YLR262C, strain YPT6 (second series), hits give low values 1 | S. cerevisiae deletion strains, locus YLR262C, strain YPT6, hits give low values 0.981 | S. cerevisiae deletion strains, locus YLR268W, strain sec22, hits give low values 0.977 | S. cerevisiae deletion strains, locus YLR320W, strain mms22, hits give low values 0.993 | S. cerevisiae deletion strains, locus YLR330W, strain CHS5, hits give low values 0.99 | S. cerevisiae deletion strains, locus YLR342W, strain FKS1 (second series), hits give low values 1.01 | S. cerevisiae deletion strains, locus YLR342W, strain FKS1, hits give low values 1.02 | S. cerevisiae deletion strains, locus YLR357W, strain rsc2, hits give low values 0.976 | S. cerevisiae deletion strains, locus YLR370C, strain arc18, hits give low values 1 | S. cerevisiae deletion strains, locus YLR371W, strain rom2, hits give low values 0.977 | S. cerevisiae deletion strains, locus YLR384C, strain iki3, hits give low values 1.01 | S. cerevisiae deletion strains, locus YLR418C, strain cdc73, hits give low values 0.989 | S. cerevisiae deletion strains, locus YML016C, strain PPZ1, hits give low values 0.994 | S. cerevisiae deletion strains, locus YML032C, strain rad52, hits give low values 0.985 | S. cerevisiae deletion strains, locus YML120C, strain ndi1, hits give low values 0.981 | S. cerevisiae deletion strains, locus YML124C, strain tub3, hits give low values 0.985 | S. cerevisiae deletion strains, locus YMR058W, strain fet3, hits give low values 0.982 | S. cerevisiae deletion strains, locus YMR078C, strain ctf18, hits give low values 0.995 | S. cerevisiae deletion strains, locus YMR125W, strain sto1, hits give low values 0.932 | S. cerevisiae deletion strains, locus YMR129W, hits give low values 0.983 | S. cerevisiae deletion strains, locus YMR205C, strain PFK2, hits give low values 0.994 | S. cerevisiae deletion strains, locus YMR223W, strain ubp8, hits give low values 0.994 | S. cerevisiae deletion strains, locus YMR231W, strain pep5, hits give low values 1 | S. cerevisiae deletion strains, locus YMR263W, strain SAP30, hits give low values 0.975 | S. cerevisiae deletion strains, locus YMR307W, strain GAS1, hits give low values 1.04 | S. cerevisiae deletion strains, locus YNL067W, strain RPL9B, hits give low values 0.985 | S. cerevisiae deletion strains, locus YNL071W, strain lat1, hits give low values 0.991 | S. cerevisiae deletion strains, locus YNL128W, strain TEP1, hits give low values 0.969 | S. cerevisiae deletion strains, locus YNL153C, strain GIM3, hits give low values 0.991 | S. cerevisiae deletion strains, locus YNL183C, strain NPR1, hits give low values 0.956 | S. cerevisiae deletion strains, locus YNL209W, strain ssb2, hits give low values 0.989 | S. cerevisiae deletion strains, locus YNL233W, strain BNI4, hits give low values 0.995 | S. cerevisiae deletion strains, locus YNL248C, strain rpa49, hits give low values 0.947 | S. cerevisiae deletion strains, locus YNL250W, strain rad50, hits give low values 0.944 | S. cerevisiae deletion strains, locus YNL271C, strain bni1, hits give low values 0.98 | S. cerevisiae deletion strains, locus YNL298W, strain CLA4, hits give low values 0.971 | S. cerevisiae deletion strains, locus YNL307C, strain MCK1, hits give low values 0.98 | S. cerevisiae deletion strains, locus YNL322C, strain KRE1 (second series), hits give low values 0.988 | S. cerevisiae deletion strains, locus YNL322C, strain KRE1, hits give low values 0.981 | S. cerevisiae deletion strains, locus YNR049C, strain mso1, hits give low values 0.965 | S. cerevisiae deletion strains, locus YNR052C, strain pop2, hits give low values 0.991 | S. cerevisiae deletion strains, locus YOL006C, strain TOP1, hits give low values 1.01 | S. cerevisiae deletion strains, locus YOL012C, strain htz1 1.43 | S. cerevisiae deletion strains, locus YOL147C, strain pex11, hits give low values 0.98 | S. cerevisiae deletion strains, locus YOR001W, strain rrp6, hits give low values 0.988 | S. cerevisiae deletion strains, locus YOR061W, strain CKA2, hits give low values 0.985 | S. cerevisiae deletion strains, locus YOR069W, strain VPS5, hits give low values 0.989 | S. cerevisiae deletion strains, locus YOR070C, strain gyp1, hits give low values 0.994 | S. cerevisiae deletion strains, locus YOR080W, strain dia2, hits give low values 0.988 | S. cerevisiae deletion strains, locus YOR083W, strain WHI5, hits give low values 1.01 | S. cerevisiae deletion strains, locus YOR106W, strain vam3, hits give low values 0.998 | S. cerevisiae deletion strains, locus YOR136W, strain idh2, hits give low values 0.991 | S. cerevisiae deletion strains, locus YOR144C, strain elg1, hits give low values 0.988 | S. cerevisiae deletion strains, locus YOR231W, strain MKK1, hits give low values 0.963 | S. cerevisiae deletion strains, locus YOR265W, strain rbl2, hits give low values 0.999 | S. cerevisiae deletion strains, locus YOR270C, strain vph1, hits give low values 0.997 | S. cerevisiae deletion strains, locus YOR290C, strain snf2, hits give low values 0.962 | S. cerevisiae deletion strains, locus YOR316C, strain cot1, hits give low values 0.98 | S. cerevisiae deletion strains, locus YPL051W, strain arl3, hits give low values 1.01 | S. cerevisiae deletion strains, locus YPL055C, strain LGE1, hits give low values 0.974 | S. cerevisiae deletion strains, locus YPL078C, strain atp4, hits give low values 0.989 | S. cerevisiae deletion strains, locus YPL106C, strain sse1, hits give low values 0.956 | S. cerevisiae deletion strains, locus YPL240C, strain hsp82, hits give low values 1 | S. cerevisiae deletion strains, locus YPL241C, strain CIN2, hits give low values 0.991 | S. cerevisiae deletion strains, locus YPL256C, strain CLN2, hits give low values 0.908 | S. cerevisiae deletion strains, locus YPR119W, strain clb2, hits give low values 0.991 | S. cerevisiae deletion strains, locus YPR141C, strain kar3, hits give low values 0.963 | S. cerevisiae deletion strains, locus YPR163C, strain tif3, hits give low values 0.978 | S. cerevisiae deletion strains, locus YPR167C, strain met16, hits give low values 0.976 | S. cerevisiae deletion strains, strain wtn01, hits give low values 0.96 | S. cerevisiae strains, strain wild type, hits give low values 0.973

— PubChem BioAssay AID1159580 (chemical genetic matrix, 2015)
